From PubChem BioAssay (NCATS)
Records with an inconclusive call do not appear. A call without a number means that no potency is given here. Values without a mark were called inactive. Activity calls are given as the source filed them. Unless noted, calls follow the shape of the dose curve; as a rule, active = well fitted curve in the direction sought with a large enough effect; inconclusive = small, poorly fitted or top-dose-only effect, or another doubt; inactive = no such curve, though single readings can be large; an effect the other way counts as inactive or inconclusive.

Key:
[1] = biological target: Calcium and integrin-binding protein 1 (Homo sapiens) (UniProt Q99828); test: Primary qHTS for Identification of Calcium Integrin Binding Protein 1 (CIB1) Competitor (AID 1508620);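 also: GST tagged CIB1 binding a fluorescein labelled alphaIIb integrin peptide tracer; top concentration of the series differs between compounds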
Sequence of Calcium and integrin-binding protein 1 (Homo sapiens) (Q99828 whole entry, looked up): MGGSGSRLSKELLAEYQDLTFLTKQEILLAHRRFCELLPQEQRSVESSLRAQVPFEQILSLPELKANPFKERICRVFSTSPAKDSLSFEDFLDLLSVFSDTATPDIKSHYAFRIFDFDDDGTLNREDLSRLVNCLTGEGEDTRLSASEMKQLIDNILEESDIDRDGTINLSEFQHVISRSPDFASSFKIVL
Summary of the method: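 Fluorescence polarization competition: CIB1-GST (1 uM final) preincubated with compound 15 min at room temperature, then FITC-labeled alphaIIb peptide (100 nM final) added for another 15 min. Polarization read at Ex 480/Em 540.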

[2] = Primary qHTS for small molecule stabilizers of the endoplasmic reticulum resident proteome: Secreted ER Calcium Modulated Protein (SERCaMP) assay (AID 1508630)
Summary of the method: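 The SH-SY5Y reporter protocol was run at 3 concentrations up to 38.3 uM (primary) or 11 concentrations (follow-up): 16 h compound, 100 nM thapsigargin for 4 h, then extracellular luciferase luminescence.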

[3] = biological target: Cytochrome P450 2D6 (Homo sapiens) (UniProt P10635); test: Cytochrome P450 family 2 subfamily D member 6 (CYP2D6) small molecule antagonists: luciferase biochemical (cell-free) qHTS assay (AID 1645840; active = well fitted curve in the direction sought with a large enough effect in the repeat runs; an effect the other way counts as inactive or inconclusive; also: series mostly up to about 57 µM; nearly all actives have a fitted effect of over 55% in size)
Sequence of Cytochrome P450 2D6 (Homo sapiens) (P10635 whole entry, looked up): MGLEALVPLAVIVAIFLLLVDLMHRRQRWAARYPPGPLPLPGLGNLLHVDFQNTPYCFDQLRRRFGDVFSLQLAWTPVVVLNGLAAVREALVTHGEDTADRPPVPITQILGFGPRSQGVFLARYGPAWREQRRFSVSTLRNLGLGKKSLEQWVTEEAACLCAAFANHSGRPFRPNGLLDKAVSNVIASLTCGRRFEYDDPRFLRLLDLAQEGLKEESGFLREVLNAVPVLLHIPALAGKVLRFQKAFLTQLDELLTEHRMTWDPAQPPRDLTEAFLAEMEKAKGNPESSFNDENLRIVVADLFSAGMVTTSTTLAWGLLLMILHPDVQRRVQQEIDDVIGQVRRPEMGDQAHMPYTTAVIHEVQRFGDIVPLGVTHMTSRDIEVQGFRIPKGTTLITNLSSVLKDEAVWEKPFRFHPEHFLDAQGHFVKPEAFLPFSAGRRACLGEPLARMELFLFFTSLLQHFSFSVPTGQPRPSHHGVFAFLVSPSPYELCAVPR
Summary of the method: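 P450-Glo CYP2D6 system: proluciferin substrate converted by enzyme to luciferin, read by luminescence proportional to activity. Enzyme-substrate mix with compound 10 min at room temperature, then NADPH regeneration 1 h before detection reagent.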

[4] = Counterscreen qHTS for small molecule stabilizers of the endoplasmic reticulum resident proteome: GLuc-NoTag assay (AID 1508627); also: series mostly up to about 76 µM
Summary of the method: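 Secreted GLuc lacking the SERCaMP modification is measured in SH-SY5Y cells exposed to compound for 19 h and then to thapsigargin (100 nM, 4 h) to deplete ER calcium; hits retested at 11 concentrations, up to 76.6 uM.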

[5] = Confirmatory qHTS for small molecule stabilizers of the endoplasmic reticulum resident proteome: Secreted ER Calcium Modulated Protein (SERCaMP) assay (AID 1508628); also: series mostly up to about 76 µM; nearly all actives have a fitted effect of over 40% in size
Summary of the method: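 GLuc-SERCaMP-expressing SH-SY5Y cells, pretreated 16 h with compound, are challenged with thapsigargin to empty ER calcium stores; after 4 h, coelenterazine is added directly to the medium and luminescence is imaged.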

[6] = Cell Viability qHTS for small molecule stabilizers of the endoplasmic reticulum resident proteome (AID 1508629); details: cell viability counter-screen, 100 nM thapsigargin for final 4 h;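 also: human SH-SY5Y neuroblastoma cells carrying the GLuc-SERCaMP reporter; compound exposure about 46 h in total before the viability read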
[7] = A High-Content qHTS Against Drug Library for the Identification of Small Molecules that Inhibit DYT1 Early Onset Primary Dystonia-Associated Cell Pathology (AID 1645839; calls by dose curve; also: series mostly up to about 46 µM)
Summary of the method: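 Induced EGFP-delE TorsinA cells are imaged after 48 h of compound treatment. Punctate fusion-protein distribution gives the %pathology value, while nuclei counts flag toxicity. Wild-type EGFP-hTOR1A cells define the normal pattern.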

Question: What does the source list for `O=c1cccc2n1CC1CNC[C@H]2C1`?
Answer: outcome [1]: inactive; Potency [2]: inactive

Question: With `O=C(O)CNC(=O)c1c(O)c2ccccc2n(Cc2ccccc2)c1=O` as the compound, how does the outcome [1] read?
Answer: inactive

Question: What about the Potency [2] of the same compound?
Answer: inactive

Question: What about the Potency [3] of the same compound?
Answer: inactive

Question: Which outcome [1] does the source give for `CC(N[C@H]1C[C@H]1c1ccccc1)c1ccc2c(c1)OCCO2` (some centres not stated) here?
Answer: inactive

Question: And the Potency [2]?
Answer: inactive

Question: For `Clc1ccc(C(c2ccc(Cl)cc2)n2cc[n+](CC(OCc3ccc(Cl)cc3Cl)c3ccc(Cl)cc3Cl)c2)cc1` (configuration not stated), which Potency [4] is on record?
Answer: inactive

Question: What about the Potency [5] of the same compound?
Answer: inactive

Question: And the max response [6]?
Answer: -14.7%

Question: Which Potency [4] does the source give for `C=CCN1CC[C@]23CCCCC2[C@H]1Cc1ccc(O)cc13` (some centres not stated) here?
Answer: inactive

Question: For `S=C(SSC(=S)N1CCCCC1)N1CCCCC1`, which Potency [7] is on record?
Answer: inactive
